From PMC5869772, “Quantitative profiling of BATF family proteins/JUNB/IRF hetero-trimers using Spec-seq” come the findings set out here.

For one test, the target named is T1, BATF;JUNB (human;human, UniProt Q16520;P17275 1-125;148-347, |).
T1 sequence 1: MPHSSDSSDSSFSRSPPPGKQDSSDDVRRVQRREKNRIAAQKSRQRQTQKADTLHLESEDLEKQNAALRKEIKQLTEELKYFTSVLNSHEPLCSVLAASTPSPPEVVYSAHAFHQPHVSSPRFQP
T1 sequence 2: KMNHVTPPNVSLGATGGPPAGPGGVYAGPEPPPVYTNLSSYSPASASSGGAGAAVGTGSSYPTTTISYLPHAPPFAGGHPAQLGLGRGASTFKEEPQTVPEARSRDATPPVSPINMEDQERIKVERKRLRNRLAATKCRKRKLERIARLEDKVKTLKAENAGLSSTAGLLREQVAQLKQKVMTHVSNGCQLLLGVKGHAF
The test is described as follows: Spec-seq (EMSA and sequencing of bound and unbound bands); 100 nM BATFx-JUNB, 1 uM dsDNA library, 50 mM K acetate, 20 mM Tris-acetate, 10 mM Mg acetate, 100 ug/ml BSA, pH 7.9, 10% glycerol, 30 min on ice; native 9% PAGE at 4 C; low values mean tight binding. The settings on record: protein: recombinant;recombinant; tags: N-terminal mCherry-TEV, cleaved off;C-terminal 6His; copies: 1;1; dsDNA, one strand shown. The method, boiled down: (§1)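 The protein, at 100 nM, was incubated with 1 μM double-stranded degenerate DNA library for 30 min on ice in NEB Cutsmart buffer with 10% glycerol, then resolved by native 9% PAGE at 4 °C. Excised bound and unbound bands were PCR-barcoded and Illumina-sequenced, and each sequence's relative binding energy in kT is −ln of its bound/unbound read-count ratio.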
For the sequence “GATAGTCTCATTTTCACCCCGTGAAAATGAGTCATTGTTCCATTACAGTATCTGT”, the binding signal is -1.25 kT.
For “GATAGTCTCATTTTCACCCCGTGAAATGATGTCATTGTTCCATTACAGTATCTGT”, the binding signal was -0.738 kT.
Still for that read-out and setting: as for “GATAGTCTCATTTTCACCCCGTGAAATTACTCATTTGTTCCATTACAGTATCTGT”, the figure is -0.755 kT; as for “GATAGTCTCATTTTCACCCCGTGAAACTGCGTCATTGTTCCATTACAGTATCTGT”, -0.647 kT; as for “GATAGTCTCATTTTCACCCCGTGAAATCGAGTCATTGTTCCATTACAGTATCTGT”, -0.54 kT.
With “GATAGTCTCATTTTCACCCCGTGAAATGAGTCAGTTGTTCCATTACAGTATCTGT”, the binding signal was -0.773 kT.
For “GATAGTCTCATTTTCACCCCGTGAAATGACCTCATTGTTCCATTACAGTATCTGT”, the binding signal is -0.305 kT.
Turning to “GATAGTCTCATTTTCACCCCGTGAAATGACGTTATTGTTCCATTACAGTATCTGT”, the binding signal was -0.288 kT.
“GATAGTCTCATTTTCACCCCGTGAAATGAGTCATTTGTTCCATTACAGTATCTGT”: the binding signal is -1.06 kT.
With “GATAGTCTCATTTTCACCCCGTGAAACGACGTCATTGTTCCATTACAGTATCTGT”, the binding signal is -0.501 kT.
Consider “GATAGTCTCATTTTCACCCCGTGAAATGACTGAGTTGTTCCATTACAGTATCTGT”, for which the binding signal was -0.132 kT.
Turning to “GATAGTCTCATTTTCACCCCGTGAAATGACATCATTGTTCCATTACAGTATCTGT”, the binding signal is -0.531 kT.
On to “GATAGTCTCATTTTCACCCCGTGAAATGAGTGAATTGTTCCATTACAGTATCTGT”, for which the binding signal came out at 0.0809 kT.
Regarding “GATAGTCTCATTTTCACCCCGTGAAATGAATCATTTGTTCCATTACAGTATCTGT”, the binding signal was -0.738 kT.
On the same count and under the same terms, as for “GATAGTCTCATTTTCACCCCGTGAAATGACGTCCTTGTTCCATTACAGTATCTGT”, the figure is 0.097 kT; as for “GATAGTCTCATTTTCACCCCGTGAAATGACCCACTTGTTCCATTACAGTATCTGT”, 0.593 kT; as for “GATAGTCTCATTTTCACCCCGTGAAATGACTCGTTTGTTCCATTACAGTATCTGT”, -0.0971 kT.
Same read-out and setting: as for “GATAGTCTCATTTTCACCCCGTGAAAGAGAGTCATTGTTCCATTACAGTATCTGT”, the figure is -0.0937 kT.
Take “GATAGTCTCATTTTCACCCCGTGAAATTCAGTCATTGTTCCATTACAGTATCTGT”: the binding signal is -0.317 kT.
For “GATAGTCTCATTTTCACCCCGTGAAATGCCGTCATTGTTCCATTACAGTATCTGT”, the binding signal was -0.311 kT.
Regarding “GATAGTCTCATTTTCACCCCGTGAAACGAGTCATTTGTTCCATTACAGTATCTGT”, the binding signal is -0.477 kT.
On to “GATAGTCTCATTTTCACCCCGTGAAAGTGGGTCATTGTTCCATTACAGTATCTGT”, for which the binding signal was 0.393 kT.
Turning to “GATAGTCTCATTTTCACCCCGTGAAAGTGCGTCATTGTTCCATTACAGTATCTGT”, the binding signal is -0.695 kT.
As to “GATAGTCTCATTTTCACCCCGTGAAAAGGAGTCATTGTTCCATTACAGTATCTGT”, the binding signal is -0.134 kT.
As for “GATAGTCTCATTTTCACCCCGTGAAATGAGGCAGTTGTTCCATTACAGTATCTGT”, the binding signal was found to be 0.781 kT.
For “GATAGTCTCATTTTCACCCCGTGAAATGAGTCCATTGTTCCATTACAGTATCTGT”, the binding signal stood at 0.0398 kT.
In the case of “GATAGTCTCATTTTCACCCCGTGAAATGACGCAGTTGTTCCATTACAGTATCTGT”, the binding signal is -0.301 kT.
Turning to “GATAGTCTCATTTTCACCCCGTGAAATGAGACAATTGTTCCATTACAGTATCTGT”, the binding signal worked out at 0.693 kT.
Take “GATAGTCTCATTTTCACCCCGTGAAATGAGTCGCTTGTTCCATTACAGTATCTGT”: the binding signal worked out at 0.025 kT.
For “GATAGTCTCATTTTCACCCCGTGAAATGAGTTAGTTGTTCCATTACAGTATCTGT”, the binding signal was 0.169 kT.
Regarding “GATAGTCTCATTTTCACCCCGTGAAATGACTTACTTGTTCCATTACAGTATCTGT”, the binding signal is 0.0298 kT.
The same measure, in the same setting: as for “GATAGTCTCATTTTCACCCCGTGAAATTGAGTCATTGTTCCATTACAGTATCTGT”, the figure is -0.981 kT; as for “GATAGTCTCATTTTCACCCCGTGAAAGGAGTCATTTGTTCCATTACAGTATCTGT”, -0.0687 kT.

The next test addresses T2, BATF2 (bZIP);JUNB (human;human, UniProt Q8N1L9;P17275 1-142;148-347, |).
T2 sequence 1: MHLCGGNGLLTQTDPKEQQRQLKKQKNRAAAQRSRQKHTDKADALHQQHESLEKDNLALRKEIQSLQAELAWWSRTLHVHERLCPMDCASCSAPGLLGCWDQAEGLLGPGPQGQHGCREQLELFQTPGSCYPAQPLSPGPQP
T2 sequence 2: T1 sequence 2
The test is described as above. The following applies: protein: recombinant;recombinant; tags: N-terminal mCherry-TEV, cleaved off;C-terminal 6His; copies: 1;1; dsDNA, one strand shown. The essentials:
as §1
For the sequence “GATAGTCTCATTTTCACCCCGTGAAAATGAGTCATTGTTCCATTACAGTATCTGT”, the binding signal was -1.01 kT.
With “GATAGTCTCATTTTCACCCCGTGAAATGATGTCATTGTTCCATTACAGTATCTGT”, the binding signal was -0.708 kT.
On the same count and under the same terms, as for “GATAGTCTCATTTTCACCCCGTGAAATTACTCATTTGTTCCATTACAGTATCTGT”, the figure is -0.323 kT; as for “GATAGTCTCATTTTCACCCCGTGAAACTGCGTCATTGTTCCATTACAGTATCTGT”, -0.164 kT; as for “GATAGTCTCATTTTCACCCCGTGAAATCGAGTCATTGTTCCATTACAGTATCTGT”, 0.0512 kT.
Still for that read-out and setting: as for “GATAGTCTCATTTTCACCCCGTGAAATGAGTCAGTTGTTCCATTACAGTATCTGT”, the figure is -0.0533 kT.
On the same count and under the same terms, as for “GATAGTCTCATTTTCACCCCGTGAAATGACCTCATTGTTCCATTACAGTATCTGT”, the figure is 0.217 kT; as for “GATAGTCTCATTTTCACCCCGTGAAATGACGTTATTGTTCCATTACAGTATCTGT”, 0.0695 kT.
As for “GATAGTCTCATTTTCACCCCGTGAAATGAGTCATTTGTTCCATTACAGTATCTGT”, the binding signal is -0.903 kT.
For the sequence “GATAGTCTCATTTTCACCCCGTGAAACGACGTCATTGTTCCATTACAGTATCTGT”, the binding signal was -0.195 kT.
As for “GATAGTCTCATTTTCACCCCGTGAAATGACTGAGTTGTTCCATTACAGTATCTGT”, the binding signal is 0.387 kT.
On the same count and under the same terms, under “GATAGTCTCATTTTCACCCCGTGAAATGACATCATTGTTCCATTACAGTATCTGT” stands -0.296 kT; under “GATAGTCTCATTTTCACCCCGTGAAATGAGTGAATTGTTCCATTACAGTATCTGT”, 0.83 kT.
With “GATAGTCTCATTTTCACCCCGTGAAATGAATCATTTGTTCCATTACAGTATCTGT”, the binding signal is -0.323 kT.
“GATAGTCTCATTTTCACCCCGTGAAATGACGTCCTTGTTCCATTACAGTATCTGT”: the binding signal came to 0.602 kT.
“GATAGTCTCATTTTCACCCCGTGAAATGACCCACTTGTTCCATTACAGTATCTGT”: the binding signal is 1.04 kT.
Turning to “GATAGTCTCATTTTCACCCCGTGAAATGACTCGTTTGTTCCATTACAGTATCTGT”, the binding signal is 0.491 kT.
For the sequence “GATAGTCTCATTTTCACCCCGTGAAAGAGAGTCATTGTTCCATTACAGTATCTGT”, the binding signal came to 0.318 kT.
With “GATAGTCTCATTTTCACCCCGTGAAATTCAGTCATTGTTCCATTACAGTATCTGT”, the binding signal is 0.285 kT.
For “GATAGTCTCATTTTCACCCCGTGAAATGCCGTCATTGTTCCATTACAGTATCTGT”, the binding signal worked out at 0.122 kT.
Consider “GATAGTCTCATTTTCACCCCGTGAAACGAGTCATTTGTTCCATTACAGTATCTGT”, for which the binding signal is 0.283 kT.
As to “GATAGTCTCATTTTCACCCCGTGAAAGTGGGTCATTGTTCCATTACAGTATCTGT”, the binding signal came to 0.822 kT.
Same read-out and setting: as for “GATAGTCTCATTTTCACCCCGTGAAAGTGCGTCATTGTTCCATTACAGTATCTGT”, the figure is -0.267 kT; as for “GATAGTCTCATTTTCACCCCGTGAAAAGGAGTCATTGTTCCATTACAGTATCTGT”, 0.436 kT; as for “GATAGTCTCATTTTCACCCCGTGAAATGAGGCAGTTGTTCCATTACAGTATCTGT”, 1.36 kT.
Consider “GATAGTCTCATTTTCACCCCGTGAAATGAGTCCATTGTTCCATTACAGTATCTGT”, for which the binding signal was 1.1 kT.
Same read-out and setting: as for “GATAGTCTCATTTTCACCCCGTGAAATGACGCAGTTGTTCCATTACAGTATCTGT”, the figure is 0.363 kT; as for “GATAGTCTCATTTTCACCCCGTGAAATGAGACAATTGTTCCATTACAGTATCTGT”, 1.52 kT.
Consider “GATAGTCTCATTTTCACCCCGTGAAATGAGTCGCTTGTTCCATTACAGTATCTGT”, for which the binding signal is 1.18 kT.
In the case of “GATAGTCTCATTTTCACCCCGTGAAATGAGTTAGTTGTTCCATTACAGTATCTGT”, the binding signal was found to be 0.988 kT.
Take “GATAGTCTCATTTTCACCCCGTGAAATGACTTACTTGTTCCATTACAGTATCTGT”: the binding signal was found to be 0.563 kT.
In the case of “GATAGTCTCATTTTCACCCCGTGAAATTGAGTCATTGTTCCATTACAGTATCTGT”, the binding signal is -0.804 kT.
Take “GATAGTCTCATTTTCACCCCGTGAAAGGAGTCATTTGTTCCATTACAGTATCTGT”: the binding signal was found to be 0.569 kT.
